High-throughput results (PubChem BioAssay)
An excerpt weighted towards active compounds, which were near 3.4% of everything screened.
GPR151 ag = activators of human GPR151, primary screen, cell-based, PathHunter beta-arrestin, luminescence. activation, % at 11.2 µM. PathHunter beta-arrestin GPR151 cells. AID 1508602, 2020. 650,000 tested, 1% active. G-protein coupled receptor 151 (Homo sapiens), Q8TDV0; in the data active means activation above about 4.9%
TEAD-YAP inh = TEAD-YAP interaction inhibition, primary screen, TEAD-YAP interaction inhibitor project, luminescence, HEK-TIYL cells; TEAD-Gal4/YAP UAS-luciferase luminescence; inhibition, % at 9.12 µM; 640,000 tested, 1.4% active; AID 1259422, 2018; in the data active means inhibition above about 32%
FBW7 activator = FBW7 E3 ligase activators, primary screen, biochemical, AlphaScreen, human; AlphaScreen FBW7–phospho-cyclin E peptide binding, activator screen; AID 1259310, 2017; F-box/WD repeat-containing protein 7 (Homo sapiens), Q969H0; 650,000 tested, 0.13% active; normalized activity (activation), % at 26.1 µM; in the data active means normalized activity above about 1.9%;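 further: purified mutant Fbw7 with reduced substrate affinity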
MITF primary = MITF inhibitors, primary screen, biochemical, AlphaScreen, human; Microphthalmia-associated transcription factor (Homo sapiens), O75030; 650,000 tested, 0.91% active; inhibition, % at 2.6 µM; AlphaScreen MITF homodimerization, bead proximity signal; in the data active means inhibition above about 50%
Target sequence (O75030 whole entry, looked up): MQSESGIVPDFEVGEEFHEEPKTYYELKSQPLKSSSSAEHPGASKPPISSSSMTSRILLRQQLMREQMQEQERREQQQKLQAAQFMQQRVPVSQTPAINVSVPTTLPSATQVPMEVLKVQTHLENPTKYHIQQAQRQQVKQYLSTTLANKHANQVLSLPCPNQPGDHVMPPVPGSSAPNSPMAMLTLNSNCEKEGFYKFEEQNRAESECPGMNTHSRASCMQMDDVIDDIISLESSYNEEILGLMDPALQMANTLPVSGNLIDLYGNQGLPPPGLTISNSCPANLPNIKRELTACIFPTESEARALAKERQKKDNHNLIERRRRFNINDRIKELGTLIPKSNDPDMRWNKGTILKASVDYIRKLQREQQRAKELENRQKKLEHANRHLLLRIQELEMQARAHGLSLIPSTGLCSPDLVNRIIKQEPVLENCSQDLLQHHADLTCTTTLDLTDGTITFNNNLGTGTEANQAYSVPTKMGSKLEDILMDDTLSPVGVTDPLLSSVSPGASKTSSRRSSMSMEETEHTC
Large screens that a line does not name were inactive.

CCc1ccc2oc(-c3ccc(N)cc3O)nc2c1	TEAD-YAP inh 69.1
CCOc1cc(C(=O)N2N=C(C)CC2(O)C(F)(F)F)cc(OCC)c1OCC (stereo not drawn)	TEAD-YAP inh 61
CCOC(=O)c1c(-c2ccccc2)csc1NC(=O)CC	none
CN(C)c1cccc(Nc2ccnc3c(-c4ccc(O)cc4)cnn23)c1	none
O=[N+]([O-])c1ccccc1OCCOc1cccc2cccnc12	none
c1ccc2c(c1)CC(c1nc3c(OCCN4CCOCC4)cc(-c4cn[nH]c4)cc3s1)CO2 (stereo not drawn)	none
CCOC(=O)c1ccc(NC(c2ccc(O)cc2O)P(=O)(OCC)OCC)cc1 (stereo not drawn)	MITF primary 52
COc1ccc2c(c1)-c1c(ssc1=S)C(C)(C)N2C(=O)CSc1nnc(C)s1	TEAD-YAP inh 33.8
Cc1c(O)ccc2c(=O)c(-c3nc4ccccc4s3)coc12	none
CC(=O)NCCn1c(SCc2cccc(F)c2)nc2ccccc2c1=O	none
N/C(=N\OC(=O)c1ccc(I)cc1)c1ccccn1	TEAD-YAP inh 81
O=C(Nc1nc2c(s1)CN(Cc1ccccc1)CC2)c1ccc2ccccc2c1	TEAD-YAP inh 33
c1cc2c(cc1Nc1nc(N3CCOCC3)nc(N3CCOCC3)n1)OCO2	none
CC(C)N(CCNc1nc(Nc2cnccn2)nc2c1ncn2-c1ccsc1)C(C)C	TEAD-YAP inh 39
COc1ccc(-c2nc3cc(C(C)C)ccc3o2)cc1N	TEAD-YAP inh 66
Cc1ccc(NC(=O)N2CCCC2C(=O)Nc2ccccc2C)cc1 (stereo not drawn)	FBW7 activator 6.3
Cn1nccc1C(=O)Oc1cccc(/C=N/NC(=O)c2ccccc2O)c1	TEAD-YAP inh 42
CC(NC(=O)C1CC(Cc2cccc(F)c2)=NO1)c1ccccc1Cl (stereo not drawn)	none
COc1cc(C(C)=O)ccc1OCC(=O)Nc1nccs1	TEAD-YAP inh 56.0
O=S(=O)(c1ccccc1)N1CCC(O)(CSc2ccc(Cl)cc2)CC1	TEAD-YAP inh 39
O=C(Nc1ccc2c(c1)CN(C(=O)CN1CCOC1=O)CC2)c1ccccc1Cl	none
CCN(CC)c1ccc2cc(-c3nc(-c4ccccc4)cs3)c(=O)oc2c1	none
O=C(Nc1ccc(CN2CCOCC2)cc1)c1ccc(OCc2ccccc2)cc1	none
COc1ccc(S(=O)(=O)Nc2cccc(N(C)S(C)(=O)=O)c2)c(Cl)c1Cl	none
CCCCN(CC)C(=O)CNC(=O)Cn1cnc2sc3c(c2c1=O)CCCC3	none
COc1cc(/C=C2/SC(=S)N(CCCC(=O)O)C2=O)ccc1O	TEAD-YAP inh 61
COc1ccccc1OCCN1C(=O)C(=O)c2cc(Br)ccc21	TEAD-YAP inh 34
CC(C)(C)C(=O)Nc1ccc(-c2nc3ncccc3o2)cc1	TEAD-YAP inh 60
Cc1ccc(NC(=O)NCCNc2cc(N3CCCC3)nc(C)n2)c(Cl)c1	none
Cc1cc(C)n(CCNC2CCN(c3cccc(NC(=O)CC4CCCC4)c3)CC2)n1	TEAD-YAP inh 42
COc1ccc(-c2csc(NC(=O)c3cc(C)nn3C)n2)cc1	TEAD-YAP inh 63
COC(=O)c1ccc(Nc2cc(C)nc3cc(Cl)ccc23)cc1	TEAD-YAP inh 49
CCN=c1scc(C)n1/N=C/c1ccc2c(c1)OCCO2	none
CC(=O)N(C1=C(N2CCCCC2)C(=O)c2ccccc2C1=O)c1ccc(C)cc1	none
Oc1cccc(-c2cnn3c(NCCc4cccnc4)ccnc23)c1	TEAD-YAP inh 89.5
COc1ccc(CN2CCN(C(=O)c3ccccc3)CC2)cc1	none
COc1cccc(OCC(=O)Nc2nccs2)c1	TEAD-YAP inh 37
O=C(O)C1Nc2ccccc2C2C=CCC12 (stereo not drawn)	MITF primary 75.2
CCN1CCN(c2ncc3c(n2)CC(c2cc(OC)c(OC)c(OC)c2)CC3=O)CC1 (stereo not drawn)	TEAD-YAP inh 47.0
CN(CC1COc2ccccc2O1)c1nnnn1-c1ccccc1 (stereo not drawn)	none
Cc1ccc(NC(=O)COc2ccccc2C)c(Br)c1	none
O=C(CCl)Nc1cccc(C(F)(F)F)c1	TEAD-YAP inh 34
Cc1cc(NC(=O)CSc2nc3ccccc3c(=O)n2CCCN2CCCCC2)n[nH]1	TEAD-YAP inh 84
Cc1cccc(NC(c2ccc(C(F)(F)F)cc2)c2ccc3cccnc3c2O)n1 (stereo not drawn)	TEAD-YAP inh 77
CC1CCc2c(sc3nc(C4CC4)n4c(SCC(=O)O)nnc4c23)C1 (stereo not drawn)	none
Cn1c(Nc2ncc(C(=O)NCc3nc4ccccc4[nH]3)s2)nc2ccccc21	none
CC(C)C(C(=O)O)N1C(=O)/C(=C/C=C/c2ccco2)SC1=S (stereo not drawn)	MITF primary 64
COc1ccccc1C(=O)N(CN1CCCC1=O)c1ccccc1OC	none
O=C1C(=O)N(c2nccs2)C(c2ccccc2)/C1=C(\O)c1ccc(Cl)cc1 (stereo not drawn)	none
O=C(c1ccc2c(c1)OCO2)N1CCN(Cc2ccc3c(c2)OCO3)CC1	none
COc1ccc2c(c1)CC(c1nc3ccc(-c4cn[nH]c4C)cc3c(=O)[nH]1)CO2 (stereo not drawn)	TEAD-YAP inh 32
COc1ccc(C2C(C#N)=C(N)Oc3n[nH]c(C)c32)c(OC)c1OC (stereo not drawn)	none
COC(=O)c1ccccc1NC(=O)CN1C(=O)C(C)N(c2ccc(C)cc2)C1=O (stereo not drawn)	TEAD-YAP inh 45
COc1ccc(S(=O)(=O)NCCNc2nc(C)cc(N(C)C)n2)c(OC)c1	TEAD-YAP inh 32
CCOC(=O)c1c(C)oc2ccc(NS(=O)(=O)c3ccc(C)cc3)cc12	TEAD-YAP inh 34.0
N/C(=N\OC(=O)c1ccc(F)cc1)c1ccc(Br)cc1	FBW7 activator 2.1
COc1ccc2nc3oc(C(=O)N4CCOCC4)cc3cc2c1	TEAD-YAP inh 64.3
CS(=O)(=O)N(CC(=O)NCCC1=CCCCC1)c1ccc(F)c(Cl)c1	none
COc1ccc(-c2nnc(SCC(=O)NCc3cccs3)nc2-c2ccc(OC)c(OC)c2)cc1OC	TEAD-YAP inh 55.9
COc1ccc(Br)cc1CN(CCCN(C)C)CCCN(C)C	none
Cc1ccc([N+](=O)[O-])c(OCCCN2CCOCC2)c1	none
Clc1nc(NCc2nc3ccccc3[nH]2)c2ncn(-c3ccccc3)c2n1	none
COC1(OC)N=C(N)C2(C#N)C(c3ccc4c(c3)OCO4)C12C#N (stereo not drawn)	none
c1ccc(Nc2nccn3c(-c4ccco4)cnc23)cc1	TEAD-YAP inh 44
COC(=O)Cn1cc(S(=O)(=O)N2CCCC2)cc1C(=O)OC	none
FC(F)(F)c1cccc(CNc2nc(NCc3cccnc3)nc3c2ncn3-c2ccccc2)c1	TEAD-YAP inh 48
CC(C)n1nc(C(=O)NN)c2ccccc2c1=O	TEAD-YAP inh 51.4
CCOc1ccc(C(=O)Nc2ccc(-c3nc4ccc(C)cc4s3)cc2)cc1Br	none
